p53null 32C tox: selectivity test: cytotoxicity in p53 null cells, permissive temperature; H1299-neo p53 null cells, ATP luminescence, 24 h, 32C; hit rate 0.62% among 55,000; Potency, µM (top dose mostly 46.1 µM), hits mostly cytotoxic; AID 903; also: nearly all actives have a fitted effect of over 55% in size
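Luminescent ATP readout gave cell viability of p53-null H1299-neo cells after a 24 h compound exposure at the permissive 32C. Titrations ran up to 46 uM, and AC50s were fitted with the standard Hill equation.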
FH mod: Identification of activators of human fumarate hydratase by quantitative high-throughput screening; Potency, µM (highest dose often 79.9 µM), hits mostly inhibitors; AID 1347055, 2019; FH coupled MDH/diaphorase resazurin fluorescence, 15 min; Fumarate hydratase, mitochondrial (Homo sapiens), P07954; hit rate 0.22% among 54,000; also: the screen sought activators but most active calls are inhibition curves; nearly all actives have a fitted effect of over 45% in size
Target sequence (P07954 whole entry, looked up): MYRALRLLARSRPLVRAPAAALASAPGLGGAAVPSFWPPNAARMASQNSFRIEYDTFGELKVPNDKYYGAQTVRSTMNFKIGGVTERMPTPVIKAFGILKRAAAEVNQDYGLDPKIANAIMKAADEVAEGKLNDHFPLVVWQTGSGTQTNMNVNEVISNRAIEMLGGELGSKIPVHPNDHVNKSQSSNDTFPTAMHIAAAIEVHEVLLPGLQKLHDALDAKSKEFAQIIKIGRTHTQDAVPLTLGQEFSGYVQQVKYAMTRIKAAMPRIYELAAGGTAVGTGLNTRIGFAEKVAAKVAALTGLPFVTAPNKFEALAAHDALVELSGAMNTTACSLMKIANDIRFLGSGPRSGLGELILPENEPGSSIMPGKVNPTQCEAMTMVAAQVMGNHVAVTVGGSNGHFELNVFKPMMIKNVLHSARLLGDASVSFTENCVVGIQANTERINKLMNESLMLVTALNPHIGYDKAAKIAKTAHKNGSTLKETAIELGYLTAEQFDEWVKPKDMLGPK
DRV1 agonist: activates human resolvin D1 receptor GPR32; O75388; CHO-K1 GPR32 beta-arrestin PathHunter luminescence, 90 min; zero percent set by DMSO-only wells; activation, % at 76.9 µM; hit rate 2.5% among 48,000;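 active = activation of at least 60% and not above a set upper limit, about 1 call in 100 departs from these limits; inconclusive = activation of 40% to 60%, or above that upper limit; inactive = activation under 40%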
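Cells are plated overnight, treated with compounds in DMSO for 90 minutes at 37 °C, and developed with PathHunter detection reagent for 1 hour before luminescence is read; signal reflects beta-arrestin binding to GPR32 in engineered CHO-K1 cells.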
p53null 39C tox: kills p53 null cells at the nonpermissive temperature; H1299 p53-null (neo) cells, 39C, ATPlite viability, 24 h; Potency, µM (top dose mostly 46.1 µM), usual class: cytotoxic; hit rate 0.97% among 55,000; also: nearly all actives have a fitted effect of over 50% in size
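H1299 lung cancer cells, p53-null (H1299-neo) or expressing p53 A138V (H1299-p53A138V), were plated overnight at 37C, then exposed to compounds at up to 46 uM for 24 hr at 39C. Viability was read by ATP-based luminescence.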
Numbers stand for hits; – = inactive; ? = inconclusive; · = no result given; ! = not confirmed by another sample; [ ] = remark or other dose. The list is not random: actives were taken first. Their share in the collection is about 2.9%. Unless noted, calls follow the shape of the dose curve; as a rule, active = well fitted curve in the direction sought with a large enough effect; inconclusive = small, poorly fitted or top-dose-only effect, or another doubt; inactive = no such curve, though single readings can be large; an effect the other way counts as inactive or inconclusive.

SMILES | p53null 32C tox | FH mod | DRV1 agonist | p53null 39C tox
COc1cc(-c2nc3ccc(C)cn3c2Nc2ccc(Cl)cc2)ccc1O | – | ? | – | 20µM
O=C(c1cnc(N2CCOCC2)c2ccccc12)N1CCN(c2ccc(F)cc2)CC1 | – | – | – | –
C[C@@H]1O[C@@H](O[C@H]2[C@H](O)[C@@H](O[C@@H]3O[C@H](CO)[C@@H](O)[C@H](O[C@@H]4O[C@H](CO)[C@@H](O)[C@H](O)[C@H]4O)[C@H]3O)[C@H](O[C@H]3CC[C@@]4(C)C(=CC[C@@H]5C4CC[C@@]4(C)C5C[C@@H]5OC6(CC[C@@](C)(CO[C@@H]7O[C@H](CO)[C@@H](O)[C@H](O)[C@H]7O)O6)[C@@H](C)[C@@H]54)C3)O[C@@H]2CO)[C@H](O)[C@H](O)[C@H]1O (stereo partly specified) | · | –[13.5 µM] | · | ·
Cn1cc(-c2cc3n(n2)CCC(=O)N3CCCC(=O)Nc2ccccc2Cl)c2ccccc21 | ? | – | 60.3 | –
C/C1=C\CCC(C)CCO[C@@H]2O[C@H](CO[C@@H]3OC[C@H](O)[C@H](O)[C@H]3OC1=O)[C@@H](O)[C@H](O)[C@H]2O (stereo partly specified) | · | – | · | ·
CCc1cccc(C)c1Nc1c(-c2ccc(N(C)C)cc2)nc2cnccn12 | – | ? | 92.5 | –
Nc1nc(-n2cc(C(=O)O)c(=O)c3cc(F)c(N4CC(O)C4)c(Cl)c32)c(F)cc1F | · | – | · | ·
Cc1oc2ccc(O)c(CN(C)Cc3ccccc3)c2c1C(=O)Nc1cccc(C(F)(F)F)c1 | – | ? | – | 22µM
O=C(N/N=C/c1ccc([N+](=O)[O-])s1)c1ccncc1 | · | · | · | –[1.84 µM]
CCCN(CCC)CCNC(=O)c1cc2c(-c3ccc(Cl)cc3)nn(C)c2s1 | ? | – | – | 13µM
O=C(COc1ccccc1)NCCc1csc(-c2ccc(F)cc2)n1 | – | – | 120.1 | –
COc1ccc(Nc2nn3c(=O)c4cc5c(cc4nc3s2)OCO5)c(OC)c1 | – | – | – | –
COc1cccc(NC(=O)Nc2cc(-c3cn4cccnc4n3)ccc2OC)c1 | 16µM | – | – | 7.9µM
CC1(CCOC2OC(CO)C(O)C(O)C2O)CCC23OC2(C1)C(O)CC1C(C)(C(=O)O)CCCC13C (stereo unspecified) | · | – | · | ·
COc1cc(NC(=O)Cn2ccn(-c3cc(C)cc(C)c3)c(=O)c2=O)cc(OC)c1 | – | – | – | –
Cc1ccc(OCCCC(=O)Nc2sc3c(c2C(N)=O)CCC(C)C3)cc1 (stereo unspecified) | – | · | – | –
COc1ccc(-c2cc(C(F)(F)F)nc(S(C)(=O)=O)n2)cc1 | ? | – | 109 | ?
C=CC(=O)N1CC(N2CCN(C(=O)CNc3cc(C4CC4)c(Cl)cc3O)CC2)C1 | · | – | · | ·
CCc1ccc(-n2nnc(-c3nsc(NC(=O)c4ccccc4Cl)n3)c2C)cc1 | – | – | 105 | –
Cc1nc2c(C(=O)N(C)Cc3ccccc3)c[nH]n2c(=O)c1Cc1ccc(Cl)cc1 | – | – | – | –
CC1CCCCN1CCNC(=O)c1ccc(Cn2c(SCc3ccccc3)nc3cccnc32)cc1 (stereo unspecified) | 13µM | – | – | 16µM
Cc1cccc(Nc2nc(-c3ccccc3)nc3ccccc23)c1 | – | ? | 110 | –
O=C(NC1CCCC1)c1ccc(CSc2nc3cccnc3n2Cc2ccc(F)cc2)cc1 | – | – | – | –
CCN(CC)CCn1c(-c2ccccc2)csc1=Nc1ccccc1 | – | – | 84.7 | –
Cc1ccc(N)cc1O | · | 20µM | – | ·
SMILES | p53null 32C tox | FH mod | DRV1 agonist | p53null 39C tox
C[C@H]1CC[C@@]2(OC1)O[C@H]1CC3C4CC[C@H]5C[C@@H](O[C@@H]6O[C@H](CO)[C@H](O[C@@H]7O[C@H](CO)[C@@H](O)[C@H](O[C@@H]8OC[C@@H](O)[C@H](O)[C@H]8O)[C@H]7O[C@@H]7O[C@H](CO)[C@@H](O)[C@H](O)[C@H]7O)[C@H](O)[C@H]6O)[C@H](O)C[C@]5(C)C4=CC(=O)[C@]3(C)[C@H]1[C@@H]2C (stereo partly specified) | · | – | · | ·
O=C(c1cnc(N2CCOCC2)c2ccccc12)N1CCN(c2ccccc2)CC1 | – | – | – | 13µM
CCOC(=O)c1[nH]c(C)c(C(=O)NCCc2ccccc2)c1C | – | – | 85 | –
COc1cc(CNc2ccc3[nH]c(=O)[nH]c3c2)ccc1OCc1ccc(F)cc1Cl | – | – | – | –
CN1C[C@H]2c3ccccc3Oc3ccc(Cl)cc3[C@@H]2C1 | · | – | 92 | ·
CCCCN(C)CCNC(=O)c1cc(-c2ccc(Cl)s2)nc2ccccc12 | – | – | – | 12.6µM
CN1C/C=C/CCOc2cccc(c2)-c2ccnc(n2)Nc2cccc(c2)C1 | · | – | · | ·
C=C[C@H]1C(O[C@@H]2O[C@H](CO)[C@@H](O)[C@H](O)[C@H]2O)OC=C2C(=O)N3CCc4c([nH]c5ccccc45)[C@H]3C[C@H]21 (stereo partly specified) | · | – | · | ·
CC(C)CC1NC(=O)C2CC3(O)c4ccccc4NC3N2C1=O (stereo unspecified) | · | – | · | ·
COc1ccc(F)cc1S(=O)(=O)NCCc1csc(-c2ccc(Cl)cc2)n1 | – | ? | – | 20µM
Cc1nc([C@](C)(O)CO)sc1-c1cnc(N)c(O[C@H](C)c2cc(F)ccc2-n2nccn2)c1 | · | – | · | ·
COc1ccc(-c2nc3ccc(NS(=O)(=O)c4ccc(Cl)cc4)cc3o2)cc1 | – | ? | 79.5 | ?
COc1ccc(-c2cc(C(F)(F)F)nc(NCc3ccccc3)n2)cc1 | – | ? | – | –
CCc1ccc(S(=O)(=O)Nc2cccc(-c3ccc(N4CCCCC4)nn3)c2)s1 | 15.8µM | · | – | 12.6µM
COc1ccc(-c2nc(C)c(CCNC(=O)Cc3ccc(F)cc3)s2)cc1OC | – | – | – | –
COc1ccc(-c2nc(C)c(CCNC(=O)C(=O)Nc3c(C)cccc3C)s2)cc1OC | – | – | 70.0 | –
C[C@@H]1COCCN1c1cc(C2(S(C)(=N)=O)CC2)nc(-c2ccnc3[nH]ccc23)n1 (stereo partly specified) | · | – | · | ·
CC(=O)Nc1ccc(NC(=O)c2nc(SCc3ccccc3C)ncc2Cl)cc1 | – | – | 65 | –
CCOC(=O)c1c(NC(=O)c2ccc(S(=O)(=O)N3CCCC(C)C3)cc2)sc2c1CC(C)(C)NC2(C)C (stereo unspecified) | – | – | 120 | –
O=S(=O)(NCCc1csc(-c2ccc(F)cc2)n1)c1ccc(F)cc1F | – | – | – | –
c1cc(Nc2cc(C3CC3)[nH]n2)nc(Nc2ccc3nc[nH]c3c2)n1 | · | – | · | ·
O=C(OC[C@@]1(O)CO[C@@H](O[C@H]2[C@H](Oc3ccc(O)cc3)O[C@H](CO)[C@@H](O)[C@@H]2O)[C@@H]1O)c1ccc(O)cc1 | · | – | · | ·
O=C(NC1CC1)c1ccc(Cn2c(SCc3ccc(F)cc3)nc3cccnc32)cc1 | ? | – | 63 | ?
CCCN(CCC)CCNC(=O)c1cc2c(-c3ccccc3F)nn(C)c2s1 | – | – | ? | –
CN(c1ccccc1)S(=O)(=O)c1ccc(NC(=O)c2nc(S(C)(=O)=O)ncc2Cl)cc1 | 22µM | ? | – | ?
C/C=C/C=C/C(CC(=O)O)Nc1ccc(C=O)cc1 (stereo unspecified) | · | – | · | ·
Cc1nc2c(C(=O)NCCc3ccccc3)c[nH]n2c(=O)c1Cc1ccccc1F | 16µM | – | – | ?
